According to PubChem BioAssay AID1159580 (chemical genetic matrix, 2015):
Hit rate of the full screen: of about 5,500 compounds, about 2,000 (36%) were called active. Inconclusive results (about 18%) are left out. No stated cut-off is given here; in the data, active means normalized growth mostly below about 0.91 (no sharp cut-off); inconclusive means no clear call, values can overlap the other calls; inactive means mostly above about 0.92. Some of the results follow.

Experiment: chemical genetic growth profiling, strain panel (AID 1159580);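 further: tested at 20 µM; growth read once vehicle control cultures reached saturation at 30 °C; 1 = growth at the plate median or of vehicle wells; lower values mean less growth of the strain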
Conditions: growth OD

Measured: normalized growth

Cc1cc(C)nc(NS(=O)(=O)c2ccc(N)cc2)n1
inactive: S. cerevisiae deletion strains, locus YJR066W, strain TOR1, hits give low values 0.929 | S. cerevisiae deletion strains, locus YJR075W, strain HOC1, hits give low values 0.98 | S. cerevisiae deletion strains, locus YKL009W, strain mrt4, hits give low values 0.961 | S. cerevisiae deletion strains, locus YKL068W, hits give low values 0.982 | S. cerevisiae deletion strains, locus YKL085W, strain MDH1 (second series), hits give low values 0.971 | S. cerevisiae deletion strains, locus YKL085W, strain MDH1, hits give low values 0.971 | S. cerevisiae deletion strains, locus YKL160W, strain elf1, hits give low values 1 | S. cerevisiae deletion strains, locus YKL190W, strain CNB1, hits give low values 1 | S. cerevisiae deletion strains, locus YKR001C, strain vps1, hits give low values 0.98 | S. cerevisiae deletion strains, locus YKR026C, strain gcn3, hits give low values 0.985 | S. cerevisiae deletion strains, locus YKR091W, strain srl3, hits give low values 0.958 | S. cerevisiae deletion strains, locus YLL001W, strain dnm1, hits give low values 1.03 | S. cerevisiae deletion strains, locus YLL026W, hits give low values 0.993 | S. cerevisiae deletion strains, locus YLL041C, strain sdh2, hits give low values 0.975 | S. cerevisiae deletion strains, locus YLR027C, strain aat2, hits give low values 0.985 | S. cerevisiae deletion strains, locus YLR039C, strain RIC1, hits give low values 0.981 | S. cerevisiae deletion strains, locus YLR058C, strain SHM2, hits give low values 0.986 | S. cerevisiae deletion strains, locus YLR102C, strain apc9, hits give low values 0.984 | S. cerevisiae deletion strains, locus YLR113W, strain HOG1, hits give low values 0.975 | S. cerevisiae deletion strains, locus YLR221C, strain rsa3, hits give low values 0.958 | S. cerevisiae deletion strains, locus YLR258W, strain gsy2, hits give low values 0.977 | S. cerevisiae deletion strains, locus YLR262C, strain YPT6 (second series), hits give low values 0.972 | S. cerevisiae deletion strains, locus YLR262C, strain YPT6, hits give low values 0.986 | S. cerevisiae deletion strains, locus YLR268W, strain sec22, hits give low values 0.952 | S. cerevisiae deletion strains, locus YLR320W, strain mms22, hits give low values 0.957 | S. cerevisiae deletion strains, locus YLR330W, strain CHS5, hits give low values 0.988 | S. cerevisiae deletion strains, locus YLR342W, strain FKS1 (second series), hits give low values 0.999 | S. cerevisiae deletion strains, locus YLR342W, strain FKS1, hits give low values 0.996 | S. cerevisiae deletion strains, locus YLR357W, strain rsc2, hits give low values 0.975 | S. cerevisiae deletion strains, locus YLR370C, strain arc18, hits give low values 0.984 | S. cerevisiae deletion strains, locus YLR371W, strain rom2, hits give low values 0.961 | S. cerevisiae deletion strains, locus YLR384C, strain iki3, hits give low values 0.985 | S. cerevisiae deletion strains, locus YLR418C, strain cdc73, hits give low values 1.02 | S. cerevisiae deletion strains, locus YML016C, strain PPZ1, hits give low values 0.995 | S. cerevisiae deletion strains, locus YML032C, strain rad52, hits give low values 0.98 | S. cerevisiae deletion strains, locus YML120C, strain ndi1, hits give low values 0.976 | S. cerevisiae deletion strains, locus YML124C, strain tub3, hits give low values 0.981 | S. cerevisiae deletion strains, locus YMR058W, strain fet3, hits give low values 0.986 | S. cerevisiae deletion strains, locus YMR078C, strain ctf18, hits give low values 0.98 | S. cerevisiae deletion strains, locus YMR125W, strain sto1, hits give low values 0.947 | S. cerevisiae deletion strains, locus YMR129W, hits give low values 0.974 | S. cerevisiae deletion strains, locus YMR205C, strain PFK2, hits give low values 0.988 | S. cerevisiae deletion strains, locus YMR223W, strain ubp8, hits give low values 1.02 | S. cerevisiae deletion strains, locus YMR231W, strain pep5, hits give low values 1.02 | S. cerevisiae deletion strains, locus YMR307W, strain GAS1, hits give low values 1.02 | S. cerevisiae deletion strains, locus YNL067W, strain RPL9B, hits give low values 0.996 | S. cerevisiae deletion strains, locus YNL071W, strain lat1, hits give low values 0.973 | S. cerevisiae deletion strains, locus YNL128W, strain TEP1, hits give low values 0.97 | S. cerevisiae deletion strains, locus YNL183C, strain NPR1, hits give low values 0.967 | S. cerevisiae deletion strains, locus YNL209W, strain ssb2, hits give low values 0.975 | S. cerevisiae deletion strains, locus YNL233W, strain BNI4, hits give low values 0.997 | S. cerevisiae deletion strains, locus YNL248C, strain rpa49, hits give low values 0.909 | S. cerevisiae deletion strains, locus YNL250W, strain rad50, hits give low values 0.986 | S. cerevisiae deletion strains, locus YNL271C, strain bni1, hits give low values 0.993 | S. cerevisiae deletion strains, locus YNL298W, strain CLA4, hits give low values 0.963 | S. cerevisiae deletion strains, locus YNL307C, strain MCK1, hits give low values 0.978 | S. cerevisiae deletion strains, locus YNL322C, strain KRE1 (second series), hits give low values 0.971 | S. cerevisiae deletion strains, locus YNL322C, strain KRE1, hits give low values 0.997 | S. cerevisiae deletion strains, locus YNR049C, strain mso1, hits give low values 0.963 | S. cerevisiae deletion strains, locus YNR052C, strain pop2, hits give low values 0.97 | S. cerevisiae deletion strains, locus YOL006C, strain TOP1, hits give low values 1.07 | S. cerevisiae deletion strains, locus YOL012C, strain htz1 1.13 | S. cerevisiae deletion strains, locus YOL147C, strain pex11, hits give low values 0.991 | S. cerevisiae deletion strains, locus YOR001W, strain rrp6, hits give low values 1 | S. cerevisiae deletion strains, locus YOR061W, strain CKA2, hits give low values 1 | S. cerevisiae deletion strains, locus YOR069W, strain VPS5, hits give low values 0.988 | S. cerevisiae deletion strains, locus YOR070C, strain gyp1, hits give low values 0.98 | S. cerevisiae deletion strains, locus YOR080W, strain dia2, hits give low values 0.983 | S. cerevisiae deletion strains, locus YOR083W, strain WHI5, hits give low values 0.983 | S. cerevisiae deletion strains, locus YOR106W, strain vam3, hits give low values 1.02 | S. cerevisiae deletion strains, locus YOR136W, strain idh2, hits give low values 0.996 | S. cerevisiae deletion strains, locus YOR144C, strain elg1, hits give low values 0.991 | S. cerevisiae deletion strains, locus YOR184W, strain ser1, hits give low values 0.979 | S. cerevisiae deletion strains, locus YOR231W, strain MKK1, hits give low values 0.995 | S. cerevisiae deletion strains, locus YOR265W, strain rbl2, hits give low values 0.981 | S. cerevisiae deletion strains, locus YOR270C, strain vph1, hits give low values 0.97 | S. cerevisiae deletion strains, locus YOR290C, strain snf2, hits give low values 0.943 | S. cerevisiae deletion strains, locus YOR316C, strain cot1, hits give low values 0.971 | S. cerevisiae deletion strains, locus YPL051W, strain arl3, hits give low values 0.995 | S. cerevisiae deletion strains, locus YPL078C, strain atp4, hits give low values 0.99 | S. cerevisiae deletion strains, locus YPL106C, strain sse1, hits give low values 0.914 | S. cerevisiae deletion strains, locus YPL240C, strain hsp82, hits give low values 0.979 | S. cerevisiae deletion strains, locus YPL256C, strain CLN2, hits give low values 0.954 | S. cerevisiae deletion strains, locus YPR119W, strain clb2, hits give low values 0.978 | S. cerevisiae deletion strains, locus YPR141C, strain kar3, hits give low values 0.973 | S. cerevisiae deletion strains, locus YPR163C, strain tif3, hits give low values 0.981 | S. cerevisiae deletion strains, locus YPR167C, strain met16, hits give low values 0.971 | S. cerevisiae deletion strains, strain wtn01, hits give low values 0.981 | S. cerevisiae strains, strain wild type, hits give low values 0.995
